This note sets out measurements from PubChem BioAssay (NCATS).

Assay [1] in a line: qHTS for differential inhibitors of proliferation of Plasmodium falciparum line Dd2 (AID 1882). Also: nearly all actives have a fitted effect of over 65% in size. Also: potency is read from the fitted curve at half-maximal effect. Conditions: Potency: Plasmodium falciparum Dd2 proliferation inhibition. A digest of the protocol: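 SYBR Green I DNA fluorescence read-out, ex 485/em 535 nm. Signals were normalized to 0.29 uM artemisinin and DMSO wells, then corrected using vehicle-only plates flanking each stack. Parasite growth ran 72 h in erythrocytes before lysis.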
(In qHTS, concentration-response curves come from the screen itself.)

Assay [2] can be described thus: qHTS for differential inhibitors of proliferation of Plasmodium falciparum line W2 (AID 1883).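 Also: parasites grown with compound for 72 h before lysis and staining.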 Also: potency is read from the fitted curve at half-maximal effect. Conditions: Potency: Plasmodium falciparum W2 proliferation inhibition.
The nature of assay [3]: qHTS for differential inhibitors of proliferation of Plasmodium falciparum line HB3 (AID 1886).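 Also: parasites grown with compound for 72 h before SYBR Green readout.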 Also: potency is read from the fitted curve at half-maximal effect. Conditions: Potency: Plasmodium falciparum HB3 proliferation inhibition.
A short description of assay [4]: qHTS Assay for Modulators of Human Peripheral Myelin Protein 22 (PMP22) Expression/Activity (AID 1967; active = well fitted curve in the direction sought with a large enough effect in the signal ratio; the % refers to the signal ratio). A digest of the protocol:
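MSC80 mouse Schwann cells stably carrying Pmp22 promoter–green click beetle luciferase plus EF-alpha–red luciferase control were dosed for 24h at 37 °C. Dual-colour luminescence was filter-overlap corrected; %Activity came from green/red ratio versus untreated cells.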

Assay [5] has as its target ATP-dependent DNA helicase Q1 (Homo sapiens) (UniProt P46063). Nature of the assay: qHTS Validation Assay for Inhibitors of RecQ-Like Dna Helicase 1 (RECQ1) (AID 2353). The procedure, abridged:
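50 nM RECQ1T1 preincubated 15 min with compound in Tris pH 8.0 buffer with MgCl2, DTT, Tween-20 and 2.5 ug/ml poly(dI-dC); started with 200 nM TAMRA/BHQ-2 forked duplex and 2 mM ATP. Unwinding read as fluorescence (525/598 nm), two reads 2 h apart.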

Assay [6] can be described thus: High Content Imaging Cell-Based qHTS for Inhibitors of the mTORC1 Signaling Pathway in MEF (Tsc2-/-, p53-/-) Cells (AID 2666).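 Also: percent of cells scored positive for phospho-rpS6 Ser235/236 immunostaining by imaging.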 A digest of the protocol: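 Read-out: % positive cells per well, with thresholds from highest- and lowest-signal wells, based on phospho-rpS6 (Ser235/236) intensity normalized to Hoechst nuclear stain. Cells: Tsc2-/-, p53-/- MEFs carrying empty vector; compound 24 hrs, 37 degree Celsius.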

Assay [7] can be described thus: High Content Imaging Cell-Based qHTS for Inhibitors of the mTORC1 Signaling Pathway in MEF Cells (AID 2667). Also: potency is read from the fitted curve at half-maximal effect. The procedure, abridged:
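MEF (Tsc2-/-, p53-/-, WT Tsc2 re-expressed); cpd 24 h, 37 °C; PFA fix; Alexa-488 anti-p-rpS6 Ser235/236, PI, Hoechst; IN Cell imaging; Hoechst/Alexa-488 intensity ratio; % active cells, thresholds set from rapamycin and DMSO wells.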

Assay [8] in a line: Cytometry Cell-Based qHTS for Inhibitors of the mTORC1 Signaling Pathway in MEF cells (AID 2668).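 Also: Tsc2-/- p53-/- mouse embryonic fibroblasts stably re-expressing wild-type Tsc2; percent cells positive for phospho-rpS6 Ser235/236 relative to propidium iodide stain; series mostly up to about 38 µM.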 The procedure, abridged:
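WT MEFs (Tsc2-/-, p53-/- stably re-expressing WT Tsc2) in DMEM + 10% FBS received compounds 24 hrs after plating, for 24 hrs at 37 degree Celsius. Fixed cells stained with Alexa-488 anti-phospho-rpS6 Ser235/236 and propidium iodide; laser-scanning cytometry read-out.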

Assay [9] in a line: Validation screen for small molecules that induce DNA re-replication in MCF 10A normal breast cells (AID 463097). Also: nearly all actives have a fitted effect of over 60% in size. The procedure, abridged:
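Readout: Hoechst nuclear fluorescence intensity, 405 ex / 500-530 em, by scanning plate imager; re-replication scored as increase in nuclei with elevated DNA content. Cells exposed to compound 48 hr, 37 C, 5% CO2 beforehand.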

Assay [10] concerns the target Ubiquitin carboxyl-terminal hydrolase 2 (Homo sapiens) (UniProt O75604). Kind of assay: qHTS Validation Assay for Inhibitors of Ubiquitin-specific Protease USP2a Using CHOP2 as the Reporter (AID 463106). A digest of the protocol: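 USP2 core (10nM final) was preincubated with compound for 30min at RT in 20mM Tris-HCl pH 8.0, 2mM CaCl2, 2mM beta-mercaptoethanol, 0.05% CHAPS. Ub-CHOP2 and reporter substrate (25nM each) were added, and fluorescence (Ex 485/Em 531nm) was read after 60min.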

The target of assay [11] is DNA polymerase III PolC-type (Bacillus subtilis (strain 168)) (UniProt P13267). Kind of assay: qHTS Validation Assay for the Inhibitors of DNA Replication in Gram-Positive Bacteria (AID 485295).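 Also: PicoGreen fluorescence of double-stranded DNA made on primed circular M13 template; series mostly up to about 57 µM.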 A digest of the protocol:
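Reconstituted B. subtilis holoenzyme (Pol III, beta clamp, SSB, primase) was preincubated with compound at room temperature, then given single-stranded circular M13Gori plus dNTPs and NTPs. EDTA-containing PicoGreen stopped the reaction, and dsDNA product was read by fluorescence.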

The target of assay [12] is Tumor susceptibility gene 101 protein (Homo sapiens) (UniProt Q99816). Kind of assay: qHTS Validation Assay for Iinhibitors of HIV-1 Budding by Blocking the Interaction of PTAP/TSG101 (AID 485342; calls by dose curve). A digest of the protocol: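 Tsg101 binding domain (10 uM final) in pH 7.5 HEPES/NaCl/Tween 20/EDTA/TCEP buffer was mixed with pin-transferred compounds, then FITC-labeled PTAP peptide (50 nM final) was added; after 20 min at r.t., fluorescence polarization was read.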

Assay [13] deals with Beta-2 adrenergic receptor (Homo sapiens) (UniProt P07550). Nature of the assay: qHTS validation assay of beta-arrestin-biased ligands of beta2-adrenergic receptor (AID 485366). The procedure, abridged:
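Luminescence from a tTA-responsive luciferase, induced when recombinant beta-arrestin is recruited to recombinant beta2-AR, served as the agonism signal. Cells were exposed to compound for 18 hr at 37 degrees C; titrations spanned up to 46 microM.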

The target of assay [14] is Ferritin light chain (Equus caballus) (UniProt P02791). Nature of the assay: qHTS Validation Assay for Identification of Novel General Anesthetics (AID 2323). Also: series mostly up to about 77 µM. A digest of the protocol: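 Competitive displacement of profluorescent 1-aminoanthracene (1-AMA, 50% saturated solution in PBS) from 10 uM horse-spleen apoferritin. Compounds incubated 10 min at room temperature; fluorescence read at 380 nm excitation/535 nm emission, normalized to free 1-AMA and complex, fitted with four-parameter Hill equation.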

The target in assay [15] is RecQ-like DNA helicase BLM (Homo sapiens) (UniProt P54132). Kind of assay: qHTS Validation Assay for Inhibitors of Bloom's syndrome helicase (BLM) (AID 2364). The procedure, abridged:
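BLM 50 nM in 25 mM Tris-HCl pH 8.0, 5 mM NaCl, 2 mM MgCl2, 1 mM DTT, 0.01% Tween-20, 2.5 ug/ml poly(dI-dC); 15 min cpd preinc, RT. Start: 200 nM forked DNA + 2 mM ATP (final). TAMRA read, 2 reads 2 h apart.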

A short description of assay [16]: Cytometric Cell-Based qHTS for Inhibitors of the mTORC1 Signaling Pathway in MEF (Tsc2-/-, p53-/-) Cells (AID 2660).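 Also: percent of cells above a phospho-rpS6 to PI ratio cutoff in each well; series mostly up to about 38 µM.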 A digest of the protocol: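 Percent of cells positive for normalized phospho-S6 staining is reported, with the cutoff set from rapamycin (7.5 nM) versus DMSO wells. Tsc2-/-, p53-/- MEFs received compound for 24 hrs.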
Assay [17] can be described thus: qHTS Validation Assay to Find Inhibitors of Chronic Active B-Cell Receptor Signaling (AID 485345; active = well fitted curve in the direction sought with a large enough effect in the main read-out, with a control signal flat, not every such curve was filed as active). The procedure, abridged: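 TMD8 ABC-DLBCL cells with dox-inducible green luciferase–IκBα fusion and red native luciferase; compounds 46 uM–3 nM, 4 h at 37C with doxycycline in 0.5% FBS IMDM. Green/red ratio normalized to basal and 10 uM MG-132.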

Inconclusive results are not listed. The source made the active and inactive calls. Unless noted, calls follow the shape of the dose curve; as a rule, active = well fitted curve in the direction sought with a large enough effect; inconclusive = small, poorly fitted or top-dose-only effect, or another doubt; inactive = no such curve, though single readings can be large; an effect the other way counts as inactive or inconclusive.

Chain of ATP-dependent DNA helicase Q1 (Homo sapiens) (P46063 whole entry, looked up): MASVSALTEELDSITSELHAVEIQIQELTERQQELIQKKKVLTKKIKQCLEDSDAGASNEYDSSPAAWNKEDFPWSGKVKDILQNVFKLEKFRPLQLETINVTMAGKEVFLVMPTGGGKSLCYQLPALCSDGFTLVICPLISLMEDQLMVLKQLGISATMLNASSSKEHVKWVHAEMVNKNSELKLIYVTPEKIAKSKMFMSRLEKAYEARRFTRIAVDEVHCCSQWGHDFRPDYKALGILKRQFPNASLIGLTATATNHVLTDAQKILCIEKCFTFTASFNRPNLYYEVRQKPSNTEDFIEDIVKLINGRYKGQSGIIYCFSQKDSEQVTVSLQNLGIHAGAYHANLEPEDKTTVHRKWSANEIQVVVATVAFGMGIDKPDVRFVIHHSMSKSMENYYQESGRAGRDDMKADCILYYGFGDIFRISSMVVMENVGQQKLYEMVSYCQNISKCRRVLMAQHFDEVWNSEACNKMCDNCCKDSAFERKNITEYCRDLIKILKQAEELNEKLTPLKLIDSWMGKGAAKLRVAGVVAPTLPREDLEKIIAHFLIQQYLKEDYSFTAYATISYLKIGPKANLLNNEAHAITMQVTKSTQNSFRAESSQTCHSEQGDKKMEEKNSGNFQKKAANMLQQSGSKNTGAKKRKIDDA
Chain of Beta-2 adrenergic receptor (Homo sapiens) (P07550 whole entry, looked up): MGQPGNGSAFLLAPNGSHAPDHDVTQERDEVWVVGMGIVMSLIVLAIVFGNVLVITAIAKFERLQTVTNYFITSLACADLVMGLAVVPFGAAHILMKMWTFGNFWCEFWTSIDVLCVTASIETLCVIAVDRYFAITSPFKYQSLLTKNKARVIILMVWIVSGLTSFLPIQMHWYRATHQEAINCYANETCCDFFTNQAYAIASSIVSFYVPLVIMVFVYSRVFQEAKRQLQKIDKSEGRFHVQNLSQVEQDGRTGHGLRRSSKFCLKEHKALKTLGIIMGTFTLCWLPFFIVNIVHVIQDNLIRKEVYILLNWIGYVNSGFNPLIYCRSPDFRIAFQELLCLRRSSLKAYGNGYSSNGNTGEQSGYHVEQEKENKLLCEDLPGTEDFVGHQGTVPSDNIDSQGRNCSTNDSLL
Chain of Ferritin light chain (Equus caballus) (P02791 2-175 limits assumed): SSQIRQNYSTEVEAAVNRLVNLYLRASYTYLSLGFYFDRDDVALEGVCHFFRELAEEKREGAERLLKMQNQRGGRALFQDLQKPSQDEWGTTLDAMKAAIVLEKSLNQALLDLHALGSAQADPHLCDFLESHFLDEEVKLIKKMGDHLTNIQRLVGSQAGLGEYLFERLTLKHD
Chain of Ubiquitin carboxyl-terminal hydrolase 2 (Homo sapiens) (O75604 whole entry, looked up): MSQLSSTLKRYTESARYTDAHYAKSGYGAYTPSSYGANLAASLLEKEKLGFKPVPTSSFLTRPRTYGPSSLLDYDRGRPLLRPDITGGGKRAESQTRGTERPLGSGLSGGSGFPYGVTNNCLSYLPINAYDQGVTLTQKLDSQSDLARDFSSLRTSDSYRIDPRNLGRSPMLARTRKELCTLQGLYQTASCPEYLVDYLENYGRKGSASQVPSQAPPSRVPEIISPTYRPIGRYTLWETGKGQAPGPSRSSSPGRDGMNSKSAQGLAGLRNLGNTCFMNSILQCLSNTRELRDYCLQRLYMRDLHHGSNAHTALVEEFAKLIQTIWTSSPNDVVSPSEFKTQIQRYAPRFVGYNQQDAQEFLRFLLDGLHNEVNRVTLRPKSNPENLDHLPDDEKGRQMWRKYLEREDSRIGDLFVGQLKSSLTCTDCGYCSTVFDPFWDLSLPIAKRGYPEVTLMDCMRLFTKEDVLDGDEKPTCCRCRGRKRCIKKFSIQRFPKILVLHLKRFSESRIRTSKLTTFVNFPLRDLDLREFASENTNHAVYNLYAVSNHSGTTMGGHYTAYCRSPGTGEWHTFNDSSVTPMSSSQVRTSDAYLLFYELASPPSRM
Chain of DNA polymerase III PolC-type (Bacillus subtilis (strain 168)) (P13267 whole entry, looked up): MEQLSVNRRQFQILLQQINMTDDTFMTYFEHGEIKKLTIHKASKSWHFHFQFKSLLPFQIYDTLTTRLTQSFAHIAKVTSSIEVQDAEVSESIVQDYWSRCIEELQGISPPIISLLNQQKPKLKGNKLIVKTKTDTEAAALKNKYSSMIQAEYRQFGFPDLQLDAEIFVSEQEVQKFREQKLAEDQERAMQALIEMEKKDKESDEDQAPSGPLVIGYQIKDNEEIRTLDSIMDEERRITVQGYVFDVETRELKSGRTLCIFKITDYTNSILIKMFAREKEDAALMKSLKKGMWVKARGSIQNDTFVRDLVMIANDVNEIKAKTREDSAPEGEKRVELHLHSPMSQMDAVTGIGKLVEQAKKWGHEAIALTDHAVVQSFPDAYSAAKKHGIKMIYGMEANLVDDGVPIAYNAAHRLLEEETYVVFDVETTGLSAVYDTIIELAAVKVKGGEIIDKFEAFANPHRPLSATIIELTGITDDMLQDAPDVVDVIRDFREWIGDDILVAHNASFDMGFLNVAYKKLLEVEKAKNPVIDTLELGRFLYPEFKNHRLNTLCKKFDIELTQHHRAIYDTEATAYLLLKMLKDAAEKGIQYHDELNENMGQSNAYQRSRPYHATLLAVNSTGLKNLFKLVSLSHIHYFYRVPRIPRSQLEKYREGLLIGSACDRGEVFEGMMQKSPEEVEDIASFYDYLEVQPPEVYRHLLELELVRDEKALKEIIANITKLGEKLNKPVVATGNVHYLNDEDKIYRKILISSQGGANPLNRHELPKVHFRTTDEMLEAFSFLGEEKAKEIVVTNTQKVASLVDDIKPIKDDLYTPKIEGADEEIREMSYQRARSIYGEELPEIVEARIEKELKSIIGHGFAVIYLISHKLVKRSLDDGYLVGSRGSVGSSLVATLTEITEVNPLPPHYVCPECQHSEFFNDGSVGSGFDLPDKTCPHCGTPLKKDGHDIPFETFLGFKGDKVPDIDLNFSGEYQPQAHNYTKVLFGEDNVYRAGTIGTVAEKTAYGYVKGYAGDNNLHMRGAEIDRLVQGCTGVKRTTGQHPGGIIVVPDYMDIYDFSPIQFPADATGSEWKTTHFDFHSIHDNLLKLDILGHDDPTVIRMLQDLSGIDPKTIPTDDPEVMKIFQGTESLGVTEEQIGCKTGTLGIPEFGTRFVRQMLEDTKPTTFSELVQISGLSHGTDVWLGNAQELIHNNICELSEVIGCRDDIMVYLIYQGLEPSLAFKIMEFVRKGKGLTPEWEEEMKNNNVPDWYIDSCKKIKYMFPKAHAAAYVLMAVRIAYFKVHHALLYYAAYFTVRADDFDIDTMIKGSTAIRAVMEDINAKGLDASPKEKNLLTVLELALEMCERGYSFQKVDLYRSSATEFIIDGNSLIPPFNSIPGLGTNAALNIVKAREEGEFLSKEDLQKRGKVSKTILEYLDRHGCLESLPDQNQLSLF
Chain of Tumor susceptibility gene 101 protein (Homo sapiens) (Q99816 whole entry, looked up, the tested form may be a part): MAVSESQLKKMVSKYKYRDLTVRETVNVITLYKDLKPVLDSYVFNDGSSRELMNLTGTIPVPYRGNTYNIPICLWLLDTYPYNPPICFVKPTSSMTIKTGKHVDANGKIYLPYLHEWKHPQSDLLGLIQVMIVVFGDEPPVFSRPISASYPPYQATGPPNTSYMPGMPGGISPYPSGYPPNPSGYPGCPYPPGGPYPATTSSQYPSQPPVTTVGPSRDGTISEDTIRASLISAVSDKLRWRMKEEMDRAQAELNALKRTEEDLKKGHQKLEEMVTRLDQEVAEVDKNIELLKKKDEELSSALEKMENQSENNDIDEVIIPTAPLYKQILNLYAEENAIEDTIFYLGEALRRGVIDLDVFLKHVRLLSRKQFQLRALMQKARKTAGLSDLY

Consider `N[C@@H](Cc1ccc(O)c(I)c1)C(=O)O`, for which the Potency entry in [1], in [2], in assay [3], in assay [5], in assay [6] and in [7] was “inactive” throughout. In addition, the Potency result in assay [8], in [9], in [10] and in assay [11] was “inactive” each time. Moreover, the result in assay [4], in assay [12] and in assay [13] was inactive.

In the case of `N=C(N)c1ccc(OCCCCCOc2ccc(C(=N)N)cc2)cc1` (tested in a mixture with another compound), the Potency is 1000 nM (active) in [1], 355 nM (active) in assay [2], 224 nM (active) in assay [3] and 11700 nM (active) in assay [7]. The Potency entry in [14], in assay [5], in [15], in assay [6], in [10] and in [11] was “inactive” in each case. For the same molecule, the outcome in [16], in assay [12], in [17] and in [13] was inactive.

On to `COc1ccc(CCN(C)CCc2ccc(OC)c(OC)c2)cc1OC`, for which the Potency result in assay [1], in assay [3], in [14], in [5], in [6] and in assay [7] was “inactive” each time. In addition, the Potency result in assay [8], in [9], in [10] and in assay [11] was “inactive” in each case. Besides, the Potency in assay [2] was 14100 nM (active). Further, the outcome in [16], in assay [12], in assay [17] and in [13] was inactive.

With `CN(C)C(=O)/N=N/C(=O)N(C)C`, the Potency entry in assay [1], in [2], in assay [3], in [14], in assay [5] and in assay [15] was “inactive” each time. The Potency entry in assay [6], in assay [8], in assay [9], in assay [10] and in [11] was “inactive” each time. Also, the outcome in assay [16], in assay [12], in assay [17] and in assay [13] was inactive.

As to `O=c1[nH]ccc2c(O)cccc12`, the Potency entry in [1], in [2], in assay [3], in assay [14], in [5] and in [6] was “inactive” throughout. Further, the Potency result in assay [7], in [8], in assay [9], in assay [10] and in assay [11] was “inactive” each time. For the same molecule, the outcome in assay [16], in assay [12], in assay [17] and in [13] was inactive.

Consider `CC(N)(C(=O)O)c1ccc(C(=O)O)cc1` (stereo unspecified), for which the Potency result in [1], in assay [2], in assay [3], in assay [14], in assay [5] and in assay [6] was “inactive” each time. Also, the Potency result in [7], in assay [8], in [9], in [10] and in assay [11] was “inactive” each time. Further, the outcome in [16], in assay [12], in assay [17] and in assay [13] was inactive.

As for `CC(=O)/C(C)=N/O`, the Potency result in assay [1], in assay [2], in assay [3], in [14], in assay [5] and in [6] was “inactive” each time. For the same molecule, the Potency result in assay [7], in assay [8], in assay [9], in assay [10] and in assay [11] was “inactive” throughout. Also, the molecule was called inactive in assay [16], in [12], in assay [17] and in [13].

On to `N[C@H](C(=O)O)[C@H](O)C(=O)O`, for which the Potency entry in assay [1], in assay [2], in assay [3], in assay [14], in assay [5] and in [6] was “inactive” in each case. The Potency entry in assay [7], in [9], in assay [10] and in assay [11] was “inactive” each time. In addition, the result in assay [16], in assay [12], in assay [17] and in assay [13] was inactive.

As to `NC(=O)CC[C@H](N)C(=O)O`, the Potency result in assay [1], in assay [2], in assay [3], in assay [14], in [5] and in assay [6] was “inactive” each time. Further, the Potency result in [7], in assay [8], in assay [9], in [10] and in [11] was “inactive” in each case. Also, the molecule was called inactive in assay [16], in [12], in assay [17] and in [13].
